Where “and” joins values, the source holds several entries; their conditions need not be identical. Equal values may be shown once. For some assays here: Entries with a potency or affinity are not part of this list.
Experiments:
[1] = target: T1, Methionyl-tRNA synthetase, putative (Leishmania donovani (strain BPK282A1)) (UniProt E9BF75); test: Leishmania donovani Methionine tRNA synthetase (LdMetRS):v7. Dose response assay; assay type: functional; design: conc 80 nM, time 150 minutes
T1 sequence (whole entry): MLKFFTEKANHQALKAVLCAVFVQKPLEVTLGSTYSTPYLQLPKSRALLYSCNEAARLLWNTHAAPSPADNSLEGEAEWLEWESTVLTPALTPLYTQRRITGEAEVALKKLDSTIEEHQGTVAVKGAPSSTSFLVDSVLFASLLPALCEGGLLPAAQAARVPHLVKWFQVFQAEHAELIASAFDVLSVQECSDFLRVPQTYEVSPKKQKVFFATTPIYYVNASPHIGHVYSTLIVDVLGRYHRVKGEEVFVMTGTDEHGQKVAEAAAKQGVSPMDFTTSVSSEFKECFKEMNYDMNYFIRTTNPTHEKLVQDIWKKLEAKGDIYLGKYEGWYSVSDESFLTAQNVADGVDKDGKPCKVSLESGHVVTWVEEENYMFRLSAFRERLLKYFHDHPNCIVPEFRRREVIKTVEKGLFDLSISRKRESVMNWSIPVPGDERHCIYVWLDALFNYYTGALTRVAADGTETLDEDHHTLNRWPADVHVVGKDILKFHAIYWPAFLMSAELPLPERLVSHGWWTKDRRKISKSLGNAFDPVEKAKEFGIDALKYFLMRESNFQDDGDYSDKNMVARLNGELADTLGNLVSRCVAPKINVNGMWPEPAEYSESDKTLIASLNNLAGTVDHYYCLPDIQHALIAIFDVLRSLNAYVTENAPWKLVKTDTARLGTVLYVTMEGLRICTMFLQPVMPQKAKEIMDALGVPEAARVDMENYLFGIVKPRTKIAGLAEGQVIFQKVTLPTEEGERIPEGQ

[2] = target: Protein translocase subunit SecA (Escherichia coli (strain K12)) (UniProt P10408); test: Assay to Identify E. coli SecA ATPase Inhibitors; assay type: functional; design: scale not given: direction of the effect not stated beside the values; conditions: 30 µM
[3] = target: T2, Ubiquitin-activating enzyme e1, putative (Leishmania donovani (strain BPK282A1)) (UniProt E9BSI1); test: Leishmania donovani Ubiquitin Activating Enzyme (LdE1); assay type: functional; design: scale not given: direction of the effect not stated beside the values; conditions: 30 µM
T2 sequence (whole entry): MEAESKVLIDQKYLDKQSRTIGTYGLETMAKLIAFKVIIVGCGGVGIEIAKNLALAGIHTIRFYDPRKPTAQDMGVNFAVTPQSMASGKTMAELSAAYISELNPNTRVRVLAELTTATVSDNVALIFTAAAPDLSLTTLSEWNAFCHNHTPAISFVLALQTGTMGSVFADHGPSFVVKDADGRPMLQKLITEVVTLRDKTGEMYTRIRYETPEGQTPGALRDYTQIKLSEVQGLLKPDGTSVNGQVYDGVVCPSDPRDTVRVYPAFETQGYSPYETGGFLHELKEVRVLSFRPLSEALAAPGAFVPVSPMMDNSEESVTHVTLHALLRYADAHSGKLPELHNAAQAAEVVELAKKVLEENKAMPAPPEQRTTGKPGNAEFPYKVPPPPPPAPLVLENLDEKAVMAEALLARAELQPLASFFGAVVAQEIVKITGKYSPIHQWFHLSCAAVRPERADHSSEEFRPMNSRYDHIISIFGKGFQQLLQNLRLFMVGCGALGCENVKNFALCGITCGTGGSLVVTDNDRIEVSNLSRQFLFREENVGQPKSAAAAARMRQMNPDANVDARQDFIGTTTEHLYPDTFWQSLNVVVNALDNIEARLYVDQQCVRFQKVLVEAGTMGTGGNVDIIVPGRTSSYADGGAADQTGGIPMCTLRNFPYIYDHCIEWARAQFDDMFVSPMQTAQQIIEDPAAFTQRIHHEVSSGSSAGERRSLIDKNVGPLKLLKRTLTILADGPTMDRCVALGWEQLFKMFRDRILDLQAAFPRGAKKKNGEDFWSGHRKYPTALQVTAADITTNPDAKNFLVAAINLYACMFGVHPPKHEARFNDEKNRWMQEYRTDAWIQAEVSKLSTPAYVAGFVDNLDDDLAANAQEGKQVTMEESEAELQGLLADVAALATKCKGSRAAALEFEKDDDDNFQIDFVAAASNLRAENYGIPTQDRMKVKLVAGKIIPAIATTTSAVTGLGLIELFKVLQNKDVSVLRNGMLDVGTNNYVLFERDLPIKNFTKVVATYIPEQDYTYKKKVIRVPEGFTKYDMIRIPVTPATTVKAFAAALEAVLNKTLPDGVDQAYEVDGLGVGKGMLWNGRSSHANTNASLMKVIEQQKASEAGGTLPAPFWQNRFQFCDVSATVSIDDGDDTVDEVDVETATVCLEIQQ

[4] = target: AMP-activated protein kinase, AMPK (Homo sapiens) (UniProt P54646+O43741+P54619+Q9UGJ0+Q9Y478+Q13131+Q9UGI9); test: AMP-dependent Kinase enzyme assay. An in vitro enzyme assay that detects ADP turnover that is directly proportional to AMPK activity. This uses naive AMPK that is activated during the assay with MK-8722; assay type: functional; design: scale not given: direction of the effect not stated beside the values; conditions: 30 µM
[5] = target: Sialic acid-binding Ig-like lectin 9 (Homo sapiens) (UniProt Q9Y336); test: Hs-Siglec9 ALPHAscreen SOP 20170721; design: scale not given: direction of the effect not stated beside the values; conditions: 10 µM
Trypanosoma cruzi = test: Trypanosoma cruzi phosphomannomutase and mannose-1-phosphate guanylyltransferase assay; assay type: functional; design: scale not given: direction of the effect not stated beside the values; conditions: 10 µM
[6] = target: T3, Arginase-2, mitochondrial (Homo sapiens) (UniProt P78540); test: in vitro enzyme assay to detect the production of urea directly proportional to the activity of Arginase II; assay type: functional; design: scale not given: in the data most compounds retested in dose-response had high values; conditions: 33.3 µM
T3 sequence (whole entry): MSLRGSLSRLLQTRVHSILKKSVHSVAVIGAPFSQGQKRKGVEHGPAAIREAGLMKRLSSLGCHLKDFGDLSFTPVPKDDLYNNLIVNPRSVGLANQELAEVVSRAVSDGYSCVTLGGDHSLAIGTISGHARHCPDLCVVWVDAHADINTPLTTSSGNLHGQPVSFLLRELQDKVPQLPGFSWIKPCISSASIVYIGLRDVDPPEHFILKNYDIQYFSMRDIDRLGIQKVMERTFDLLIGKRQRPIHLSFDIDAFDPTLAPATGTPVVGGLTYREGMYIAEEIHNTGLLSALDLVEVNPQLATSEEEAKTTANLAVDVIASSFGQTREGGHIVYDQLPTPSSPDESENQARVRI

[7] = target: T4, Proteasome subunit beta (Trypanosoma cruzi) (UniProt O96673); test: Trypanosoma cruzi proteasome chymotrypsin-like activity (TcProtChymo) assay.; assay type: functional; design: scale not given: in the data most compounds retested in dose-response had high values; conditions: 9.37 µM
T4 sequence (whole entry): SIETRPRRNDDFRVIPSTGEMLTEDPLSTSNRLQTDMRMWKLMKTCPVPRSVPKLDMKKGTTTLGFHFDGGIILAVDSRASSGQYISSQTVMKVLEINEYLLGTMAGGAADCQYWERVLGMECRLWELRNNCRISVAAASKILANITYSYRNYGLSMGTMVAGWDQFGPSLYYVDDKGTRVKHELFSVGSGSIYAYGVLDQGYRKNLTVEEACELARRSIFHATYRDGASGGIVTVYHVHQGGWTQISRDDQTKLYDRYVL

N/A = test: Trypanosoma cruzi proteasome luciferase counter-screen; assay type: functional; design: scale not given: direction of the effect not stated beside the values; conditions: 9.37 µM
Homo sapiens = species: Homo sapiens; test: To identify inhibition of the IFN signalling (Jak-Stat) pathway via expression of an eGFP reporter gene under the control of an IFN-stimulated response element (ISRE) containing MxA promoter.; assay type: functional; design: scale not given: direction of the effect not stated beside the values; conditions: 30 µM
[8] = target: T5, Tyrosyl-tRNA synthetase, putative (Trypanosoma cruzi (strain CL Brener)) (UniProt Q4DSP6); test: Trypanosoma cruzi tyrosyl tRNA synthetase (TcYRS) _High Tyrosine SOP; assay type: functional; design: scale not given: in the data most compounds retested in dose-response had high values; conditions: 30 µM
T5 sequence (whole entry): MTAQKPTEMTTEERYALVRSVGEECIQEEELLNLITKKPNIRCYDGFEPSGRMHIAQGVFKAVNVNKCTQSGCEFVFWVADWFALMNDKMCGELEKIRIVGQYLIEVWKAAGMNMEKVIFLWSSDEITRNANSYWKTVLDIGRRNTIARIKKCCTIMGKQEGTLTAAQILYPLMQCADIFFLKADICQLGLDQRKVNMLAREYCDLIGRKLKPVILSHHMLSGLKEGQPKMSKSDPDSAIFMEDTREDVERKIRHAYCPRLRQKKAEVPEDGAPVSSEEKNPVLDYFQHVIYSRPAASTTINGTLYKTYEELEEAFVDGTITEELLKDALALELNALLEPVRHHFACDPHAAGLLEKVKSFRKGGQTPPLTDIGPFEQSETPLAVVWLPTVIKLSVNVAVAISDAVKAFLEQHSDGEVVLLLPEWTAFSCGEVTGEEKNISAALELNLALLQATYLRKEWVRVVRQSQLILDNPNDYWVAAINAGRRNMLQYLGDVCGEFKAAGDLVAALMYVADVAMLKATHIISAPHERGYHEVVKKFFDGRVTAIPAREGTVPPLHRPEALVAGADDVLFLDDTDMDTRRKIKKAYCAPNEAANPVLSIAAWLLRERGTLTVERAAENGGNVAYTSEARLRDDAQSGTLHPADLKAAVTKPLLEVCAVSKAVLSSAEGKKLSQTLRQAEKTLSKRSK

[9] = target: T5, Tyrosyl-tRNA synthetase, putative (Trypanosoma cruzi (strain CL Brener)); test: Trypanosoma cruzi tyrosyl tRNA synthetase (TcYRS) SOP; assay type: functional; design: scale not given: direction of the effect not stated beside the values; conditions: 30 µM
[10] = target: Chromo domain-containing protein 1 (Saccharomyces cerevisiae (strain ATCC 204508 / S288c) (Baker's yeast)) (UniProt P32657); test: ScCHD-1 Enzyme Inhibition Assay; assay type: functional; design: scale not given: in the data most compounds retested in dose-response had high values; conditions: 30 µM
Sequence of Chromo domain-containing protein 1 (Saccharomyces cerevisiae (strain ATCC 204508 / S288c) (Baker's yeast)) (P32657 whole entry, the tested form may be a part): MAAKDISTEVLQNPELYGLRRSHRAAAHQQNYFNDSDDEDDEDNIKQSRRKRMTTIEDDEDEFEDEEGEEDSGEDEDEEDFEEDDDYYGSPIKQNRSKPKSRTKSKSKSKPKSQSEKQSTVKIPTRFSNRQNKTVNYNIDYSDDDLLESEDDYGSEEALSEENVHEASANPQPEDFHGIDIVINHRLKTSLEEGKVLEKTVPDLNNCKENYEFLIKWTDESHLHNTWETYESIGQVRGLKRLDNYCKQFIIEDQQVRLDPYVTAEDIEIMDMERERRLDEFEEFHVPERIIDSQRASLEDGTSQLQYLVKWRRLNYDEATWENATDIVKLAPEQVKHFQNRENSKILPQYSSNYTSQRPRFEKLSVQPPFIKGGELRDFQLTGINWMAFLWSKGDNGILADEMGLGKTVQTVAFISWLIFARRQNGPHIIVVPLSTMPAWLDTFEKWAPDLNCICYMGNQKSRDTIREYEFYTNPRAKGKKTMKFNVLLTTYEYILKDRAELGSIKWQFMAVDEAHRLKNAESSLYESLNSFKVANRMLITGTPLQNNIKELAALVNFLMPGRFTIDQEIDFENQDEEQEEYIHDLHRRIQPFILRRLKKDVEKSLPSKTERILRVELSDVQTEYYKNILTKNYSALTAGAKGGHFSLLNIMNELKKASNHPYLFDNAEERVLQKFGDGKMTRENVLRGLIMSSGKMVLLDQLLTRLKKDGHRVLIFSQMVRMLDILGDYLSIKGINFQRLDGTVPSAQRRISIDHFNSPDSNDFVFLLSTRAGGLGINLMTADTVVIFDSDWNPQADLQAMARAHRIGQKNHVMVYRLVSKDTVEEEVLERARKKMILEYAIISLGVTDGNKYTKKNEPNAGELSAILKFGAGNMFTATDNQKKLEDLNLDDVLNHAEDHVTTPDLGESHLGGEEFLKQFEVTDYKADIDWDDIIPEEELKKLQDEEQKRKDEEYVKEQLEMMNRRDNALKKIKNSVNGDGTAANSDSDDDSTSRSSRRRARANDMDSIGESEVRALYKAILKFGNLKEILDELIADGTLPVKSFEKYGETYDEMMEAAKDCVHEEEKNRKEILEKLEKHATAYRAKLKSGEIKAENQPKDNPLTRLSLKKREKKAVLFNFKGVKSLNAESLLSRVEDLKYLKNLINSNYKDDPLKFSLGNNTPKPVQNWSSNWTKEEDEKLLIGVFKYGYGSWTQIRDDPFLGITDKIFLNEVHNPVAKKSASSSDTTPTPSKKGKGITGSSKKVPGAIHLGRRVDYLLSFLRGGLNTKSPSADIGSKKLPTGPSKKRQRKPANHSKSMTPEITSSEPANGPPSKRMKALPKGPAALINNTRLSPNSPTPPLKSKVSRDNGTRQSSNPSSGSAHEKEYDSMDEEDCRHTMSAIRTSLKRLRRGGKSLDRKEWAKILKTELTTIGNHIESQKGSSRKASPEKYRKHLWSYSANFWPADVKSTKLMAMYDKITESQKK

Sequence of Protein translocase subunit SecA (Escherichia coli (strain K12)) (P10408 whole entry): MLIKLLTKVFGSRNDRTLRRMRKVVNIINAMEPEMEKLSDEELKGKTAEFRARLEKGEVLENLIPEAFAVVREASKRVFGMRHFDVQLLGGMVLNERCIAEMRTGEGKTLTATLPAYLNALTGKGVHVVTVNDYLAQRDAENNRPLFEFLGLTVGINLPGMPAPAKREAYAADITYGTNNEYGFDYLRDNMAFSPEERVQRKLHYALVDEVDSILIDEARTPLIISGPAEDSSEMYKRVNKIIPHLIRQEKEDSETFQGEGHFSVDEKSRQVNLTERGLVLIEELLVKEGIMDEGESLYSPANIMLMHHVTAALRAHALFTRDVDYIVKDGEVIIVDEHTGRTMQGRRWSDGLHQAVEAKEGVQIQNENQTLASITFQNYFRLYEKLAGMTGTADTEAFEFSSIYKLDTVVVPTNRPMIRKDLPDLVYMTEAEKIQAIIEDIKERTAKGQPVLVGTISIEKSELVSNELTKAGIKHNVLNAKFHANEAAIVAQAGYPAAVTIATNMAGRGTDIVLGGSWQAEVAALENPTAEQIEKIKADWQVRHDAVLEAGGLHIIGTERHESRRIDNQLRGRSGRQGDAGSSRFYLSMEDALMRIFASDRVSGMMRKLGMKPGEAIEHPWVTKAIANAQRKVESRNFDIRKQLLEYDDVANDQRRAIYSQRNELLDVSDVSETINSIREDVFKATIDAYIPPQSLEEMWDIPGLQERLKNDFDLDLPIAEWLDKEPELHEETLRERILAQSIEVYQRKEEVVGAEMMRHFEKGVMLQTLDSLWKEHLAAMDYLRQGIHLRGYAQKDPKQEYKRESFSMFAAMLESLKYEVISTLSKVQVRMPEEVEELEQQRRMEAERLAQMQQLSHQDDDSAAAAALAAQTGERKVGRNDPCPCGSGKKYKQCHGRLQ
Sequence of Sialic acid-binding Ig-like lectin 9 (Homo sapiens) (Q9Y336 whole entry): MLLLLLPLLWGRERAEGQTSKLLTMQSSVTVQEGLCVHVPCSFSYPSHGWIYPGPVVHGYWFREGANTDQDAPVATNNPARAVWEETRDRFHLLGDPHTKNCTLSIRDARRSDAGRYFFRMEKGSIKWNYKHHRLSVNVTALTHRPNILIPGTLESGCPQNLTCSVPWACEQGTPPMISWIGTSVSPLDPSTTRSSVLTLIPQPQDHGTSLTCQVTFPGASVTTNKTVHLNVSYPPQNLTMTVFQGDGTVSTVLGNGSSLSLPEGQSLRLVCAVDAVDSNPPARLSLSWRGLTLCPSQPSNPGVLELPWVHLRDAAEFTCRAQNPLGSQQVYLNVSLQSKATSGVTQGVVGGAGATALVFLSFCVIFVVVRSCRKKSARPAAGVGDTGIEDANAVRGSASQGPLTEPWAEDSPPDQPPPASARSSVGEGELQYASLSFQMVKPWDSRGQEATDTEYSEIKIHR

SMILES: CN1CCc2nc(C3CCN(C(=O)CCC4CCCC4)CC3)ncc2C1
- PXC50 ([1]; BOTTOM 0.534632588, HILLSLOPE 1.255840154, MAX_EFFECT 60.86956522, TOP 100.0): 4.14
- PXC50 ([1]; BOTTOM 3.083112022, HILLSLOPE 1.565152708, MAX_EFFECT 54.7024952, TOP 100.0): 4.03
- PXC50 ([1]; BOTTOM -8.837281555, HILLSLOPE 1.047429208, MAX_EFFECT 57.34767025, TOP 100.0): 4.14
- PXC50 ([1]; BOTTOM -19.84781307, HILLSLOPE 1.359990695, MAX_EFFECT 58.41584158, TOP 100.0): 4.22
- PXC50 ([1]; MAX_EFFECT 38.75598086): < 4
- Percent Effect [2]: -2.07%
- Percent Effect [3]: 26.7%
- Percent Effect [4]: 7.92%
- Percent Effect [5]: -1.28%
- Percent Effect (Trypanosoma cruzi): 5.51%
- Percent Effect [6]: -2.1%
- Percent Effect [7]: 27.3% and 36.4% and 44%
- Percent Effect (N/A): 6.68% and 6.76%
- Percent Effect (Homo sapiens): 23.7%
- Percent Effect [8]: 44.7%
- Percent Effect [9]: 34.6%
- Percent Effect [10]: -8.54%

SMILES: O=C(c1cc(=O)n(-c2ccccc2)[nH]1)N1CCCC(c2ccn[nH]2)C1 (configuration not stated)
- PXC50 ([1]; BOTTOM 0.320076031, HILLSLOPE 1.262872317, MAX_EFFECT 68.45753899, TOP 100.0): 4.26
- PXC50 ([1]; BOTTOM -1.400745031, HILLSLOPE 1.149427593, MAX_EFFECT 63.75838926, TOP 91.13261067): 4.31
- PXC50 ([1]; BOTTOM -5.915072335, HILLSLOPE 1.793815397, MAX_EFFECT 65.97222222, TOP 99.62132459): 4.18
- Percent Effect [4]: -16.1%

SMILES: Cc1cc(C)n(CCCn2cncc2-c2ccc3c(c2)CC(C)N3C)n1 (configuration not stated)
- PXC50 ([1]; BOTTOM 4.401789899, HILLSLOPE 1.374668367, MAX_EFFECT 53.02013423, TOP 100.0): 4.02
- PXC50 ([1]; BOTTOM 5.049738187, HILLSLOPE 0.795238386, MAX_EFFECT 63.88888889, TOP 100.0): 4.3
- PXC50 ([1]; BOTTOM 6.889933183, HILLSLOPE 1.019311149, MAX_EFFECT 71.9237435, TOP 100.0): 4.34
- PXC50 ([1]; MAX_EFFECT 6.666666667): < 4
- PXC50 ([1]; MAX_EFFECT 21.73913043): < 4

SMILES: CC1CCN(c2ccc(C(=O)N3CCCC3c3ccc[nH]3)cn2)CC1 (configuration not stated)
- PXC50 ([1]; BOTTOM 1.515439463, HILLSLOPE 1.666598775, MAX_EFFECT 83.87715931, TOP 100.0): 4.46
- PXC50 ([1]; BOTTOM -1.123012713, HILLSLOPE 2.407877124, MAX_EFFECT 92.83154122, TOP 98.62534766): 4.49
- PXC50 ([1]; BOTTOM -1.142129641, HILLSLOPE 1.640897748, MAX_EFFECT 81.18022329, TOP 100.0): 4.4
- PXC50 ([1]; BOTTOM -13.95110743, HILLSLOPE 2.091757253, MAX_EFFECT 73.91304348, TOP 74.65708324): 4.71
- PXC50 ([1]; BOTTOM -19.81350398, HILLSLOPE 1.3052719, MAX_EFFECT 84.15841584, TOP 92.57854766): 4.84
- Percent Effect [4]: -6.21%

Source: ChEMBL document CHEMBL3988442, “University of Dundee, Small-Polar-MMV Screening Library” (2021)
